Screens (PubChem)
aSyn yeast inh: alpha-synuclein toxicity inhibition in yeast; AID 652106; Potency, µM (titrated, usually from 46.1 µM), usual class: activators; 0.14% of 370,000 active; Yeast expressing alpha-synuclein, growth rescue, BacTiter-Glo, 24 h; further: nearly all actives have a fitted effect of over 65% in size
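Galactose-induced alpha-syn yeast (OD600=0.02, raffinose-pregrown) + pinned cpd, 24 hr, 30 deg C; growth by BacTiter-Glo luminescence. Growth restoration scores as activation.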
Mm-Cpn inhibitor: blocks the Methanococcus maripaludis chaperonin Mm-Cpn. Potency, µM (doses to about 76.9 µM), actives largely listed as inhibitors. purified Mm-Cpn ATPase, ADP Transcreener TR-FRET. 0.031% of 330,000 active; further: nearly all actives have a fitted effect of over 80% in size
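Reaction buffer contained 30 mM Tris pH 7.4, 100 mM KCl, 5 mM MgCl2 and 1 mM DTT. Mm-CPN (25 nM final) hydrolysed 10 uM ATP over 30 min at 37°C; ADP was read by HTRF.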
Abeta yeast res: compounds reversing amyloid beta toxicity in yeast | 0.063% of 410,000 active | yeast expressing A-beta42, growth rescue, OD600, 48 h; response scale: 0% DMSO, 100% iron-clioquinol control | Potency, µM (top dose mostly 46.1 µM), actives largely listed as activators; further: nearly all actives have a fitted effect of over 55% in size
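Yeast A-beta toxicity model in growth medium with pinned compounds, 48 h at 30 C; growth read as absorbance at 600 nm. Normalized to FeCl3/clioquinol equimolar mix (positive) and DMSO (negative).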
ClpP mod: qHTS Assay for Activators of ClpP; purified B. subtilis ClpP, FRET peptide cleavage, 20 min; Potency, µM (highest dose often 57.5 µM); ATP-dependent Clp protease proteolytic subunit (Bacillus subtilis (strain 168)), P80244; 1.9% of 340,000 active; active means well fitted falling curve with a large enough effect; inconclusive means small, poorly fitted or top-dose-only effect; inactive means no such curve, though single readings can be large or run the other way; further: the source files actives as falling curves though it sought activators and does not explain the sign; nearly all actives have a fitted effect of over 65% in size
Target sequence (P80244 whole entry, looked up): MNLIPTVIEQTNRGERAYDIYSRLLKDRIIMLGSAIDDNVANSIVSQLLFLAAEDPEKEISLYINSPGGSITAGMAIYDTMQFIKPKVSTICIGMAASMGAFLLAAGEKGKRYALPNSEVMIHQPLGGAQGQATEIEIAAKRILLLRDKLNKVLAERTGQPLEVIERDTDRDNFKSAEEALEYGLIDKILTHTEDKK
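FRET quenching reversal measured ClpP activation: 10 microg/mL B. subtilis ClpP at pH 8 with the FRET-FV decapeptide, read at 430 nm after 320 nm excitation. The 20-min minus 0-min signal was scaled between DMSO/no-enzyme wells and ADEP (5.8 microM final).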
TDP43 rescue: TDP-43 toxicity inhibition in yeast. TDP-43 expressing yeast growth rescue, BacTiter-Glo, 24 h. Potency, µM (doses to about 46.1 µM), actives largely listed as activators. 1.8% of 410,000 active; further: nearly all actives have a fitted effect of over 50% in size
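Yeast cells expressing TDP-43 under galactose induction are exposed to compounds for 24 hr at 30 deg C. BacTiter-Glo luminescence measures growth, so protective compounds score as activators.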
FUS suppressor: FUS proteinopathy suppression in yeast. S. cerevisiae FUS-expressing, growth rescue, OD600, 24 h. Potency, µM (doses to about 76.6 µM), hits mostly activators. 0.24% of 390,000 active. AID 1347120; further: nearly all actives have a fitted effect of over 55% in size
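Galactose (2%) drives FUS expression in yeast precultured in raffinose; seeding density OD 0.005. Test compounds incubated 24hr at 30C and 99% humidity before absorbance at 600 nm was measured.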
Numbers stand for hits; n = inactive; u = inconclusive; x = not tested or not shown; ! = repeats disagree; [ ] = dose if it differs, or a comment. The list is not random: actives were taken first. Their share in the collection is about 3.6%. Unless noted, the call rests on the fitted dose curve; in most records, active means well fitted curve in the direction sought with a large enough effect; inconclusive means small, poorly fitted or top-dose-only effect, or another doubt; inactive means no such curve, though single readings can be large; an effect the other way counts as inactive or inconclusive.

SMILES | aSyn yeast inh | Mm-Cpn inhibitor | Abeta yeast res | ClpP mod | TDP43 rescue | FUS suppressor
COc1ccc(C2C(C(=O)Nc3ccccc3)=C(C)Nc3nc(-c4ccccc4Cl)nn32)cc1OC (stereo not drawn) | x | x | n | n | n | u
CCCCCN(C(=O)CCC(=O)OC(C)C(=O)c1ccc(Cl)cc1)c1c(N)n(CCCC)c(=O)[nH]c1=O (stereo not drawn) | n | n | n | n | n | 31.6µM
Cc1cccc(N(CC(=O)NC(C)c2ccccc2)S(=O)(=O)c2ccccc2)c1C (stereo not drawn) | x | x | u | n | n | u
CCc1ccc(-n2cnc3cc(C(=O)NCc4ccc(C)cc4)ccc32)cc1 | x | x | n | n | x | n
Cc1cccc(Cn2cccc2CNS(=O)(=O)c2ccccc2F)c1 | x | x | n | n | 20µM | n
NC(=O)c1oc2ccccc2c1NC(=O)CCc1ccccc1 | n | n | n | n | 11µM | n
Cn1c(=O)n(C/C=C/c2ccccc2)c(=O)c2c1nc1n2CCN1c1ccc(F)cc1 | x | x | n | n | n | n
CCn1c2ccccc2c2cc(/C=C(/C#N)C(N)=S)ccc21 | n | x | n | n | 32µM | x
Cc1ccc(Nc2cc(C)nc(-c3ccccc3O)n2)cc1 | n | n | n | u | u | n
CCCNC(=O)C1(C)CCCN(C(=O)C2(c3ccc(Cl)cc3)CCCC2)C1 (stereo not drawn) | n | x | n | n | 35µM | n
CC(C)Oc1cc(F)ccc1-c1cc(C(=O)NC2CCCCC2)[nH]n1 | n | x | n | n | n | n
COc1ccc2oc(C(=O)Nc3nc4ccccc4[nH]3)c(C)c2c1 | n | n | n | u | n | n
COc1ccccc1N1C(=O)c2ccccc2NC1C(OC)OC (stereo not drawn) | n | n | n | 22.4µM | u | n
CCOc1ccccc1NC(=O)C1=C(C)Nc2ncnn2C1c1cccs1 (stereo not drawn) | n | x | n | n | n | n
Cc1csc(NC(=O)c2cc(-c3ccccc3)nc3ccccc23)n1 | n | n | n | n | 18µM | x
N/C(=N\OC(=O)c1ccc(=O)n(Cc2ccccc2)c1)c1ccccn1 | n | n | n | 28µM | n | n
c1ccc(Cn2nnnc2C(c2ccccc2)N2CCN(Cc3ccncc3)CC2)cc1 (stereo not drawn) | n | x | x | n | x | x
CC1=C(C(=O)Nc2ccc(Cl)cc2)C(c2ccccc2C)n2ncc(C(=O)Nc3ccc(C)cc3)c2N1 (stereo not drawn) | x | x | u | 31.6µM | n | u
O=c1nc2c(-c3ccc(F)cc3Cl)n[nH]n2c2ccccc12 | x | x | n | n | n[9.22 µM] | n
Cc1noc(C)c1-c1ccc(C(=O)NCc2cccs2)c2occc12 | n | x | n | n | 16µM | n
Cc1c(Br)c(C(F)(F)F)nn1CC(=O)NCc1ccco1 | n | n | u | x | n | n
O=C(O)CCn1cc(/C=C2/NC(=S)N(c3ccccc3)C2=O)c(-c2ccccc2)n1 | n | n | n | 12.6µM | n | x
COc1ccc(-c2cc(C(=O)N3CCN(c4ccccc4)CC3)no2)cc1 | n | n | n | n | 11µM | n
Cc1ccc(C(=O)NCC(c2ccc(Cl)cc2)N2CCCCC2)cc1 (stereo not drawn) | x | x | n | n | n | n
COc1ccc(F)cc1S(=O)(=O)NCCc1c(C)[nH]c2c(Cl)cccc12 | x | x | n | n | n | n
FC(F)(F)c1cc(-c2ccco2)nc(NCCc2ccccc2)n1 | n | n | n | 32µM | n | n
Cc1cc(C(=O)COc2cccnc2[N+](=O)[O-])c(C)n1Cc1cccs1 | n | n | n | n | n | n
